# In publication PMC4336329 (PLoS ONE, 2015):
# The whole screen tested about 310,000 compounds, of which about 14,000 (4.5%) showed an effect of 50% or more. The effect is printed as a negative number. For the sample, strong results were picked, then their nearest neighbours and some compounds at random.
# Molecular target: human ether-à-go-go-related gene (hERG) potassium channel (human, UniProt Q12809)
# Assay: primary screen, population patch clamp on CHO cells stably expressing hERG; higher = less effect of the substance
# 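Also: peak tail current of the secondary pulse compared with the same well before compound.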
# Sequence of human ether-à-go-go-related gene (hERG) potassium channel (Q12809 whole entry, looked up): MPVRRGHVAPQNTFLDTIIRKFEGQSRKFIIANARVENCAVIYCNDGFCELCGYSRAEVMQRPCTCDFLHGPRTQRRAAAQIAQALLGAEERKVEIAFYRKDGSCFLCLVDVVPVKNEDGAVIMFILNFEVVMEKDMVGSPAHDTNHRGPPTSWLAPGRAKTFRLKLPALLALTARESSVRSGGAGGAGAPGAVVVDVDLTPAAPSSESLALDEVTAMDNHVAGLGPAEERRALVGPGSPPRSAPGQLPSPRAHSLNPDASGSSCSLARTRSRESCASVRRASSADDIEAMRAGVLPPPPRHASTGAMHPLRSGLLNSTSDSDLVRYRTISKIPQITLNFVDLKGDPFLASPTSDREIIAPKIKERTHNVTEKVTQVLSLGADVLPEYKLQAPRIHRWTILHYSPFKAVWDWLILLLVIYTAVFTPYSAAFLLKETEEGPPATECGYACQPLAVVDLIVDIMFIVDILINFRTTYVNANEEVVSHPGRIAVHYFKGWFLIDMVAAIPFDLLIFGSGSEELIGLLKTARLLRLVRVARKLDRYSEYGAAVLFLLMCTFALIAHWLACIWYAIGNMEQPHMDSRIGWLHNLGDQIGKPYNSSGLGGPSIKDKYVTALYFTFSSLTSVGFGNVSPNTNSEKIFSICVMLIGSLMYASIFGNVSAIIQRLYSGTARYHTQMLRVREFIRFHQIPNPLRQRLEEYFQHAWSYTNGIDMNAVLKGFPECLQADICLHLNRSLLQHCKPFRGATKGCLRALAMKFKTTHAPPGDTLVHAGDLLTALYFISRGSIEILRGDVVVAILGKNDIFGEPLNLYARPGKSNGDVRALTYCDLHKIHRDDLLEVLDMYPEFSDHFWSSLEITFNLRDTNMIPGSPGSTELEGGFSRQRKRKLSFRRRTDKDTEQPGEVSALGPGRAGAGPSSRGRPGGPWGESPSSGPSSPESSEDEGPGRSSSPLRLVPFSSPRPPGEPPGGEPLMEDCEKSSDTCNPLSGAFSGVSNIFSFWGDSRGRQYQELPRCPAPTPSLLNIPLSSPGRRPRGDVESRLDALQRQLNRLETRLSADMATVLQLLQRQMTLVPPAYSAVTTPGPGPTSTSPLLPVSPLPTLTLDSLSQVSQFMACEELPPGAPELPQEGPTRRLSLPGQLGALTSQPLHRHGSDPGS
row,Structure (SMILES),"hERG current change (%, negative = inhibition) at 10uM [%]"
1,O=C(c1ccc(Cl)cc1Cl)N1CCC(c2nc3c(nnn3Cc3ccco3)c(=O)[nH]2)CC1,-69
2,CCOC(=O)/C=C(\C)Sc1cc(=O)oc2ccccc12,-40.4
3,COC(C(=O)Nc1ccc(S(=O)(=O)Nc2ccc(F)cc2)cc1)c1ccccc1 (stereo not drawn),0.504
4,CCOc1ccc(-n2c(SCc3ccc(C#N)cc3)nnc2-c2cccnc2)cc1,-71.9
5,Cc1cccn2c(=O)nc(SCC(=O)N3CCC(C)CC3)nc12,-39.5
6,OCCN1CCN(c2ncnc3c2sc2nc(N4CCOCC4)c4c(c23)CCC4)CC1,-22.1
7,O=C(/C=C/c1cc(Br)ccc1F)Nc1cccnc1,14.6
8,COc1ccccc1N1CCN(Cc2ccc(C(=O)O)cc2)CC1,14.4
9,COc1ccc(C2C(C(=O)OCC(=O)N3CCCCC3)CCC(=O)N2c2ccc(OC)cc2)cc1 (stereo not drawn),-13.3
10,C=CCc1cc(Cl)ccc1OCCOCCNC(C)CC.O=C(O)C(=O)O (stereo not drawn),-69.2
11,CSC(=NC#N)N1CCN(c2ccccc2)CC1,-2.95
12,O=C(C1=C[C@H](C2CCCCC2)C[C@H](OCCCCO)O1)N1CCN(Cc2ccccc2)CC1,-46.4
13,COc1ccccc1N1CCN(C(=O)c2cc(C(=O)N3CCN(c4ccccc4OC)CC3)cc([N+](=O)[O-])c2)CC1,-0.436
14,COc1ccc2ncn(-c3ccccc3)c2c1,-7.39
15,Cc1c(C(=O)Nc2ccccc2)c2cc(O)ccc2n1Cc1ccccc1,4.2
16,NC(=S)N/N=C1\CC(c2ccc3c(c2)OCCCO3)Oc2ccc(F)cc21 (stereo not drawn),6.23
17,CN1CCN(/N=C/c2nc(-c3ccccc3Cl)n3ccccc23)CC1,-34.1
18,Cc1ccc(S(=O)(=O)Nc2ccc(-n3cnnn3)cc2)cc1,-1.93
19,CC(C(=O)OCC(=O)c1ccc([N+](=O)[O-])cc1)N1C(=O)C2C3CCC(C3)C2C1=O (stereo not drawn),-54
20,CC(=O)c1ccc(OCC(=O)OC(C)C(=O)NC2CCCCC2C)cc1 (stereo not drawn),26.9

row,Structure (SMILES),"hERG current change (%, negative = inhibition) at 10uM [%]"
1,CCn1c(SCc2nc3sc(C(=O)O)c(C)c3c(=O)[nH]2)nc2ccccc21,3.32
2,Cc1ccc(S(=O)(=O)NC2CC3CCC2C3)cc1 (stereo not drawn),-1.07
3,COc1ccc(NC(=O)NC2(C(=O)N3CCN(C)CC3)CCCCC2)cc1,9.88
4,O=C1OC(c2ccc([N+](=O)[O-])cc2)=N/C1=C/N1CC2CC(C1)c1cccc(=O)n1C2 (stereo not drawn),-55.1
5,COC(=O)c1ccc(N2CCN(C(=O)c3ccccc3)CC2)c(NC(C)=O)c1,-39.8
6,OC(CSc1ccccc1Cl)CN1CCN(c2ccccc2F)CC1 (stereo not drawn),-30.7
7,CC(C(N)=O)N1CC(c2ccccc2)CC1=O (stereo not drawn),-4.86
8,O=C(C[n+]1ccc2c(c1)nnn2-c1ccccc1)c1ccc(Cl)cc1.[Br-],-69
9,COc1ccc(-n2c(C)cc(C)c(C(C)=O)c2=S)cc1,-2.39
10,C=CCSc1nc(=O)n2ccc(C)cc2n1,-22.9
11,O=C(NCc1ccco1)/C(=C/c1ccc(F)cc1)NC(=O)c1ccccc1,-14.1
12,N#Cc1ccsc1NC(=O)C1CCN(C(=O)c2ccc(Cl)cc2)CC1,-73.2
13,O=C(NCCN1CCN(c2ccccc2)CC1)Nc1ccccc1Br,-52.1
14,Cc1c(Cl)c([N+](=O)[O-])nn1CCCC(=O)Nc1c(Cl)cccc1Cl,-8.29
15,COc1ccc(S(=O)(=O)N2CCCC(C(=O)N3CCN(C)CC3)C2)cc1Cl (stereo not drawn),-12.4
16,Cc1ccc(S(=O)(=O)/N=C(/Nc2c(C)n(C)n(-c3ccccc3)c2=O)c2ccc(Cl)cc2)cc1,-57
17,COc1ccc(N2C(=O)c3ccc(NC(C)=O)cc3C2=O)cc1,20.2
18,OC1(c2cccs2)CN(c2ccc(Br)cc2)C2=[N+]1CCCS2.[Br-] (stereo not drawn),-72.1
19,COc1ccccc1NC(=O)COc1ccccc1,10.9
20,CCc1ccc(NC(=O)CN2CCc3ccccc3C2)cc1,-34.2

row,Structure (SMILES),"hERG current change (%, negative = inhibition) at 10uM [%]"
1,CCOc1ccc(NC(=S)N2CCC(c3ccc(C)cc3)C2)cc1 (stereo not drawn),-6.63
2,CC(C)Oc1ccc(-c2nc(NCC3CCCO3)c3ccccc3n2)cc1 (stereo not drawn),-27.4
3,O=C(c1ccco1)N1CCN(c2ccc(Cl)c(Cl)c2)CC1,-29.7
4,COc1cccc(C(=O)/C=C/Nc2ccc(S(=O)(=O)Nc3nc(C)cc(C)n3)cc2)c1,-1.4
5,CC(C)Oc1cccc(C(=O)C2CCCN(C(=O)c3ccoc3)C2)c1 (stereo not drawn),-14.7
6,CC(=O)Nc1nc2c(c3c1c(=O)oc1ccccc13)CCCCC2,-7.1
7,O=C(c1ccc(F)cc1)N1CCN(c2cc(N3CCCCC3)c(F)cc2[N+](=O)[O-])CC1,-24.6
8,Cc1cc(C)n(-c2nc3ccccc3nc2N2CCN(S(=O)(=O)c3ccc(F)c(C)c3)CC2)n1,9.54
9,COC(=O)CCC(=O)OC1(C)C(=O)C2=CN(CCCOC(C)C)C(c3ccc(OC)cc3)=CC2=C(Br)C1=O (stereo not drawn),-22.7
10,O=C(Cc1ncc(C(F)(F)F)cc1Cl)N1CCN(c2cccc(Cl)c2)CC1,-60.6
11,COc1cc2c(cc1OC)C(C)N(C(=O)/C=C/c1cc(OC)c(OC)c(OC)c1)CC2 (stereo not drawn),7.57
12,CC(=O)n1cc([C@H]2C=C(C(=O)Nc3ccccc3)O[C@@H](OCCCCO)C2)c2ccccc21,-25
13,CCCCCCCCNC(=O)c1cnccn1,-7.1
14,Cc1ccc(NC(=S)N(CCCN2CCCC(C)C2)Cc2ccco2)cc1C (stereo not drawn),-76.2
15,S=C(NCCN1CCOCC1)N1CCN(c2cccc(Cl)c2)CC1,-16
16,CCN(CC)CCNC(=O)Cn1nc(-c2ccccc2)c2ccccc2c1=O,-31
17,O=C1C2C3c4ccccc4C(c4ccccc43)[C@@H]2C(=O)N1c1ccccn1 (stereo partly drawn),5.6
18,Br.CCCCn1c(=N)n(CC(=O)c2ccc([N+](=O)[O-])cc2)c2ccccc21,-71.7
19,Cc1ccc(S(=O)(=O)N2CCCC2)cc1C(=O)NCc1ccccn1,5.54
20,O=C(CSc1nc2cc(Cl)c(Cl)cc2[nH]1)c1ccc2c(c1)OCO2,7.8
